The values below come from PubChem BioAssay (EPA / NIEHS).

As a reminder, the AC50 is the midpoint of the concentration-response curve, whichever way the signal moves.

Each structure is given as a SMILES string. Active and inactive are the calls of the source. The calls were made as follows: active = hit-call score of the fitted dose curve at least 0.9, where 1 is the maximum; inactive = score below 0.9.

Assay [1] has as its target CCAAT/enhancer-binding protein beta (Homo sapiens) (UniProt P17676). Briefly: ATG_C_EBP_CIS: Attagene CIS-FACTORIAL HepG2 Assay for human CCAAT/Enhancer Binding Protein (C/EBP) beta (AID 2282927). The conditions noted are these: HepG2 Attagene cis-factorial transcription factor reporter; actives raise or lower the signal. An outline of the steps:
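Chemical-treated HepG2 cells (24 h) bearing cis-regulated reporter constructs were processed for total RNA, then reverse transcription, PCR amplification, fluorescent primer extension and fragment analysis; gain- and loss-of-signal were fitted against DMSO.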

A short description of assay [2]: ATG_DR4_LXR_CIS: Attagene CIS-FACTORIAL HepG2 Assay for human Liver X Receptor (LXR), DR4 submotif (AID 2282929). The conditions noted are these: HepG2 Attagene DR4 cis-reporter, mRNA transcription; actives raise or lower the signal. The essentials: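 HepG2 cells transiently transfected with cis-promoter-driven multiplexed reporter units (DR4 element) were dosed for 24 h. Reporter mRNA was quantified by RT-PCR, fluorescent primer extension, HpaI digestion and capillary electrophoresis; bidirectional fitting versus DMSO baseline.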

Assay [3] can be described thus: ATG_AP_2_CIS: Attagene CIS-FACTORIAL HepG2 Assay for human Activator Protein 2 (AP-2) (AID 2282932). The conditions noted are these: HepG2 AP-2 cis-reporter, Attagene transcription factor profiling; actives raise or lower the signal. An outline of the steps: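 Assay in transfected HepG2 with promoter-regulated reporters, 24 h incubation after dosing. Signal is reporter mRNA fluorescence (RT-PCR, capillary electrophoresis), analysed for both increases and decreases relative to DMSO controls.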

The target of assay [4] is Transcription factor E2F1 (Homo sapiens) (UniProt Q01094). In words: ATG_E2F_CIS: Attagene CIS-FACTORIAL HepG2 Assay for human E2F Transcription Factor 1 (AID 2282935). The conditions noted are these: HepG2 Attagene cis-reporter, E2F reporter RNA transcripts; actives raise or lower the signal. The essentials: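 In this cis-factorial format, endogenous factor activity drives transfected reporters in HepG2; transcripts collected at 24 h are quantified by fluorescence after RT-PCR and capillary separation.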

Assay [5] is described as follows: ATG_E_Box_CIS: Attagene CIS-FACTORIAL HepG2 Assay for human Enhancer Box (E-box) (AID 2282936). The conditions noted are these: HepG2 E-box cis-reporter transcription, actives raise or lower the signal. An outline of the steps:
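Measured 24 h post-dosing in HepG2 cells transfected with multiple cis-regulated reporter units, signal being reporter mRNA induction detected by fluorescent RT-PCR with capillary electrophoresis; gain or loss fitted against DMSO.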

A short description of assay [6]: ATG_M_19_CIS: Attagene CIS-FACTORIAL HepG2 Assay for M19 Transcription Factor (Internal Marker) (AID 2282939). The conditions noted are these: HepG2 Attagene CIS-FACTORIAL M19 internal marker reporter; actives raise or lower the signal. The essentials:
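Following a 24 h exposure, RNA from transfected HepG2 cells was reverse-transcribed, PCR-amplified with reporter-specific primers, end-labelled with 6-FAM and HpaI-digested before capillary separation. Values represent gain or loss versus DMSO.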

Assay [7] is described as follows: ATG_GLI_CIS: Attagene CIS-FACTORIAL HepG2 Assay for human Zinc Finger Protein GLI1 (AID 2282945). The conditions noted are these: HepG2, Attagene cis-factorial reporter mRNA, GLI element; actives raise or lower the signal. An outline of the steps: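 HepG2 cells transiently transfected with cis-promoter multiplexed reporter units report endogenous transcription factor activity. After 24 h chemical exposure, reporter mRNA was quantified by RT-PCR, 6-FAM labelling, HpaI digestion and capillary electrophoresis, with bidirectional fitting against DMSO.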

The nature of assay [8]: ATG_ISRE_CIS: Attagene CIS-FACTORIAL HepG2 Assay for human Interferon Regulatory Factor 1 (IRF1) binding to an Interferon-Stimulated Response Element (ISRE) (AID 2282948). The conditions noted are these: HepG2 ISRE cis-reporter (Attagene), mRNA transcription readout; actives raise or lower the signal. An outline of the steps:
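Read-out: fluorescent RT-PCR products resolved by capillary electrophoresis, reporting endogenous transcription factor activity via ISRE-driven reporter mRNA in transfected HepG2 cells dosed for 24 h; gain or loss fitted relative to DMSO.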

Assay [9] is described as follows: ATG_M_32_CIS: Attagene CIS-FACTORIAL HepG2 Assay for M32 Transcription Factor (Internal Marker) (AID 2282949).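 Also: background control marker of the multiplexed CIS panel rather than a real target.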 The conditions noted are these: HepG2 Attagene cis-factorial M32 reporter, mRNA; actives raise or lower the signal. The essentials:
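Using DMSO as baseline, bidirectional curve fits were applied to reporter mRNA signals. These came from transiently transfected HepG2 cells exposed for 24 h, with RNA analysed by RT-PCR, FAM primer extension, HpaI digestion and CE.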

Assay [10] concerns the target Hepatocyte nuclear factor 6 (Homo sapiens) (UniProt Q9UBC0). Briefly: ATG_HNF6_CIS: Attagene CIS-FACTORIAL HepG2 Assay for human Hepatocyte Nuclear Factor 6 (HNF6) (AID 2282952). The conditions noted are these: HepG2 Attagene cis-factorial HNF6 reporter transcription; actives raise or lower the signal. An outline of the steps:
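Using cis-element reporters in HepG2 liver cells, the assay tracks endogenous factor-driven transcription 24 h post-dosing. Signal comes from 6-FAM-labelled, HpaI-digested RT-PCR fragments, with gain or loss scored against DMSO.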

Assay [11] deals with Heat shock factor protein 1 (Homo sapiens) (UniProt Q00613). In words: ATG_HSE_CIS: Attagene CIS-FACTORIAL HepG2 Assay for human Heat Shock Transcription Factor 1 (HSE) (AID 2282953). The conditions noted are these: HepG2 HSE cis-reporter, Attagene RNA transcription; actives raise or lower the signal. The essentials:
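After a 24 h incubation with test chemical, transfected HepG2 cells were harvested for RNA; reporter transcripts were measured by RT-PCR and capillary electrophoresis. Values reflect gain or loss of signal relative to DMSO.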

A short description of assay [12]: ATG_PXRE_CIS: Attagene CIS-FACTORIAL HepG2 Assay for human Pregnane X Receptor Element (PXRE) (AID 2282957). The conditions noted are these: HepG2 Attagene CIS-FACTORIAL PXRE reporter, mRNA; actives raise or lower the signal. An outline of the steps:
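Using HepG2 transfected with multiple reporter transcription units, endogenous factor-driven transcription was scored as reporter mRNA after 24 h exposure.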

The nature of assay [13]: ATG_Sox_CIS: Attagene CIS-FACTORIAL HepG2 Assay for human SRY-box transcription factor (SOX) (AID 2282960). The conditions noted are these: HepG2 Attagene cis-factorial SOX reporter, mRNA; actives raise or lower the signal. An outline of the steps:
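HepG2 cells transiently transfected with cis-element-driven multiple reporter transcription units, dosed 24 h; reporter mRNA measured by RT-PCR, FAM labelling, HpaI digestion and capillary electrophoresis. Bidirectional fit versus DMSO baseline.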

Assay [14] concerns the target Transcription factor Sp1 (Homo sapiens) (UniProt P08047). In words: ATG_Sp1_CIS: Attagene CIS-FACTORIAL HepG2 Assay for human Specificity Protein 1 (Sp1) (AID 2282961). The conditions noted are these: HepG2 Sp1 cis-reporter transcription, actives raise or lower the signal. An outline of the steps: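 HepG2 cells transiently transfected with multiple reporter transcription units driven by cis-regulatory elements; Sp1-responsive reporter mRNA measured 24 h after dosing by RT-PCR and capillary electrophoresis fluorescence, fitted bidirectionally against DMSO baseline.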

In assay [15] the target is Signal transducer and activator of transcription 3 (Homo sapiens) (UniProt P40763). Briefly: ATG_STAT3_CIS: Attagene CIS-FACTORIAL HepG2 Assay for human Signal Transducer and Activator of Transcription 3 (STAT3) (AID 2282963). The conditions noted are these: HepG2, Attagene cis-factorial STAT3 reporter transcription; actives raise or lower the signal. The essentials:
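Uses human liver HepG2 transiently carrying cis-regulated reporter transcription units. Following 24 h dosing, reporter mRNA induction was detected by RT-PCR and capillary electrophoresis, analysed bidirectionally versus DMSO.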

Assay [16] is described as follows: ATG_TA_CIS: Attagene CIS-FACTORIAL HepG2 Assay for human TA Basal Promoter (AID 2282964). The conditions noted are these: HepG2 Attagene CIS-factorial TA basal promoter reporter; actives raise or lower the signal. An outline of the steps: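 Multiplexed mRNA reporter assay, HepG2, 24 h. Reporter cDNA amplified, 6-FAM primer-extended, HpaI-cut, CE-sized; DMSO = negative control and baseline.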

Assay [17] can be described thus: ATG_TCF_b_cat_CIS: Attagene CIS-FACTORIAL HepG2 Assay for human T-Cell-Factor with beta-catenin (TCF/b-cat) (AID 2282965). The conditions noted are these: HepG2 TCF/beta-catenin cis-reporter transcription, actives raise or lower the signal. An outline of the steps:
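In this cis-format system, transfected HepG2 cells report endogenous transcription factor activity. Readout after 24 h exposure is reporter transcript abundance from RT-PCR and capillary electrophoresis, analysed for gain or loss of signal versus DMSO.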

Assay [18] is described as follows: ATG_TAL_CIS: Attagene CIS-FACTORIAL HepG2 Assay for human TAL Basal Promoter (AID 2282966).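 Also: background control endpoint measuring basal TAL promoter reporter mRNA not a specific factor.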 The conditions noted are these: HepG2 Attagene cis-factorial TAL promoter reporter; actives raise or lower the signal. The essentials:
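After 24 hours of chemical exposure, transfected HepG2 cells yielded RNA that was converted to 6-FAM-labelled, HpaI-digested reporter fragments for capillary electrophoresis. Values derive from bidirectional fitting against DMSO controls.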

Assay [19] has as its target X-box-binding protein 1 (Homo sapiens) (UniProt P17861). In words: ATG_Xbp1_CIS: Attagene CIS-FACTORIAL HepG2 Assay for human X-box Binding Protein 1 (XBP1) (AID 2282972). The conditions noted are these: HepG2 XBP1 cis-element reporter, Attagene multiplex; actives raise or lower the signal. The essentials: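 Read-out: fluorescent reporter mRNA fragments resolved by capillary electrophoresis after RT-PCR. Human HepG2 liver cells carried transfected cis-promoter reporter units and were exposed to chemicals for 24 hours. Gain or loss of signal fitted relative to DMSO baseline.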

Sequence of CCAAT/enhancer-binding protein beta (Homo sapiens) (P17676 whole entry, looked up, the tested form may be a part): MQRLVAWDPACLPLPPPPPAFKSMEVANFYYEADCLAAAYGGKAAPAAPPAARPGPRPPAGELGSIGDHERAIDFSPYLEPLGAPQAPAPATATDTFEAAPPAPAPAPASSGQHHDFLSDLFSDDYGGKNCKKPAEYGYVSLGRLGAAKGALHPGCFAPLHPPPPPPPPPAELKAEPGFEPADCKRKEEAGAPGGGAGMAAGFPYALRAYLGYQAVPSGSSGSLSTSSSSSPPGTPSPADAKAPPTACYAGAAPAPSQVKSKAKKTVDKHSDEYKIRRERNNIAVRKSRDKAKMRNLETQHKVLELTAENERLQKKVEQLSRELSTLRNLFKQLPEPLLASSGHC
Sequence of Transcription factor E2F1 (Homo sapiens) (Q01094 whole entry, looked up): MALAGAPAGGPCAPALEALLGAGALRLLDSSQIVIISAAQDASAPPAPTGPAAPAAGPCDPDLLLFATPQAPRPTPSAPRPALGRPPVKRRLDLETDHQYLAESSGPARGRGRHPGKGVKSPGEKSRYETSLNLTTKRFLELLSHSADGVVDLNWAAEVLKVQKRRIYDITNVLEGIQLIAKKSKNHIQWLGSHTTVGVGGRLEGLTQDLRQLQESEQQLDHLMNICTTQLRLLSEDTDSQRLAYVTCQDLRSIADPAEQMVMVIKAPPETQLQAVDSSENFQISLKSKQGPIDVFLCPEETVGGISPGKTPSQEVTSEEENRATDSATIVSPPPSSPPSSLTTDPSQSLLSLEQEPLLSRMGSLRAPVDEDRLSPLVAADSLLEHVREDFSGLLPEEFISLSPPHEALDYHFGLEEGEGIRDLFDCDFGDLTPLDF
Sequence of Heat shock factor protein 1 (Homo sapiens) (Q00613 whole entry, looked up): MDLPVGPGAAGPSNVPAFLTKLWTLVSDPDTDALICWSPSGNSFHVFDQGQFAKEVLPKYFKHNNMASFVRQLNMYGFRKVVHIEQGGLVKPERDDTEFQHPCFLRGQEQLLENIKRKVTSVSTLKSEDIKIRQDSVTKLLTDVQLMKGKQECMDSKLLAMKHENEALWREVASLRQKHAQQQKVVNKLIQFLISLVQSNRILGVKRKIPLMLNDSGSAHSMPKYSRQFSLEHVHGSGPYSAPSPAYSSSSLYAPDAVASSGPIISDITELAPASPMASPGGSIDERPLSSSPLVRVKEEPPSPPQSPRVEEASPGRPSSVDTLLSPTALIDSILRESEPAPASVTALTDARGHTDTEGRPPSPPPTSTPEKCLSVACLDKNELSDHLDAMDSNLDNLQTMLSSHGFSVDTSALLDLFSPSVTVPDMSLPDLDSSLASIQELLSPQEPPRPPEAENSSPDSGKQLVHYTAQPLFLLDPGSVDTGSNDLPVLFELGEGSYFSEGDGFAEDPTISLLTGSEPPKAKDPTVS
Sequence of Signal transducer and activator of transcription 3 (Homo sapiens) (P40763 whole entry, looked up): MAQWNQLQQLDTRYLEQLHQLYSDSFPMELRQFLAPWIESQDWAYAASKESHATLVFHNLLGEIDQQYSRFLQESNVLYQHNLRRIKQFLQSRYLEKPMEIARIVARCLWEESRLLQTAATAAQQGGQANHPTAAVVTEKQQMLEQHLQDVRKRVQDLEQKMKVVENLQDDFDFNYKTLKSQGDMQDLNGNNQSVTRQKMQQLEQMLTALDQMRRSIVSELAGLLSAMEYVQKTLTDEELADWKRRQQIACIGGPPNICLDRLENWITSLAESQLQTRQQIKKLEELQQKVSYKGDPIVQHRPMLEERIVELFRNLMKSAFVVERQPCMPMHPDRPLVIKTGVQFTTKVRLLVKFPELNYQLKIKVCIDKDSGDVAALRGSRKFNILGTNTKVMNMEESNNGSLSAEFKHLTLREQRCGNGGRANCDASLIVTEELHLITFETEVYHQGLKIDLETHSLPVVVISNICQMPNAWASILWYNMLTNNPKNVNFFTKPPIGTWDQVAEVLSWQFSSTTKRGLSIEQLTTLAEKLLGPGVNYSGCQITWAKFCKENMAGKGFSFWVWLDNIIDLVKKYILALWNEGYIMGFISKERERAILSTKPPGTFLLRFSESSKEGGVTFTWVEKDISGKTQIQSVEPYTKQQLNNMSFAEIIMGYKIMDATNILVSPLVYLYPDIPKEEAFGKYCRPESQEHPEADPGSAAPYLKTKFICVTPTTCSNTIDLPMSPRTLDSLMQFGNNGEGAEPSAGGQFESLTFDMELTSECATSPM
Sequence of Hepatocyte nuclear factor 6 (Homo sapiens) (Q9UBC0 whole entry, looked up, the tested form may be a part): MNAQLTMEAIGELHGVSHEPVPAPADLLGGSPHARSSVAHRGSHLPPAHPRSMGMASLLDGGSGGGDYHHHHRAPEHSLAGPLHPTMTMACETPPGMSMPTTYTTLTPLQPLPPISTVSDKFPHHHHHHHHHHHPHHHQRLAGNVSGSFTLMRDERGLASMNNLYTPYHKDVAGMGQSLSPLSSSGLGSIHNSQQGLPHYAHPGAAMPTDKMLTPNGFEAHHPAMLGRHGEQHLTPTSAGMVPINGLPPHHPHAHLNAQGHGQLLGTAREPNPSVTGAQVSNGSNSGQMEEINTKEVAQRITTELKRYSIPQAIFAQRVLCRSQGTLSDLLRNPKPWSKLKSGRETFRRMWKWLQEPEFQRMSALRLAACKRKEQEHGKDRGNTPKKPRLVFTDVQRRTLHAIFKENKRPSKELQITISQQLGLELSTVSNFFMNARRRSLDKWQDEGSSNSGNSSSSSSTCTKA
Sequence of X-box-binding protein 1 (Homo sapiens) (P17861 whole entry, looked up, the tested form may be a part): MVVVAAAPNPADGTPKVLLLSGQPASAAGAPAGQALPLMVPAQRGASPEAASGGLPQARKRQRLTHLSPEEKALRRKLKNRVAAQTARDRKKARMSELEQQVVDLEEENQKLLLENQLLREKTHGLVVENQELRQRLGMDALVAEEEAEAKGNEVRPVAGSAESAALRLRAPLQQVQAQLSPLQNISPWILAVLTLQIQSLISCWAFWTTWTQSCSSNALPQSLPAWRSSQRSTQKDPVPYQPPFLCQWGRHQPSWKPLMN
Sequence of Transcription factor Sp1 (Homo sapiens) (P08047 whole entry, looked up): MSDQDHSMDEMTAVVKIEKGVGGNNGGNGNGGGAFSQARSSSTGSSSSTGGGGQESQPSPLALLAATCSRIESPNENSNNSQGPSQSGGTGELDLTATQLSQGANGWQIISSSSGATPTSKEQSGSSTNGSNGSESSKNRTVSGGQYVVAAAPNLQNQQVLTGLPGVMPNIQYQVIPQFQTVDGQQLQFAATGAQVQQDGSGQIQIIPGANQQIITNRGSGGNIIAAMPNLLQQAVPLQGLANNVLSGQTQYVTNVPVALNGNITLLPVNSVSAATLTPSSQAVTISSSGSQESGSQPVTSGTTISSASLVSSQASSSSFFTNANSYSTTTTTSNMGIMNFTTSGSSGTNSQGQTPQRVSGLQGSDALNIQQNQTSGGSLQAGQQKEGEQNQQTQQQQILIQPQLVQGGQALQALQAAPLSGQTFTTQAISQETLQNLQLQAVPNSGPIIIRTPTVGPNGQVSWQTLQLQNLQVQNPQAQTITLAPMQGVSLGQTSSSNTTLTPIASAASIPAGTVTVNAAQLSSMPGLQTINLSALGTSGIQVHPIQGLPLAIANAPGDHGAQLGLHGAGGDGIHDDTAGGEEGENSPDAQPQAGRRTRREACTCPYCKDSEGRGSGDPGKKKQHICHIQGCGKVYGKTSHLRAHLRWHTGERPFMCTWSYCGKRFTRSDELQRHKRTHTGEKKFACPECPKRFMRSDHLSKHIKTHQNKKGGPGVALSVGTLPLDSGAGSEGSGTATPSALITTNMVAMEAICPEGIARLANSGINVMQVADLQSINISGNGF

`CC(C)C#N`: the result in [1], in assay [2], in assay [3], in assay [4], in [5] and in [6] was inactive. In addition, the result in [7], in assay [8], in [9], in assay [10], in [11] and in assay [13] was inactive. In addition, the compound was called inactive in [14], in assay [15], in assay [16], in assay [17], in [18] and in assay [19]. Moreover, the AC50 in assay [12] was 27.6 µM (active).

Consider `CC(C)CCCCCCCOC(=O)c1ccccc1C(=O)OCCCCCCCC(C)C`, for which the result in assay [1], in assay [2], in assay [3], in [4], in assay [5] and in assay [6] was inactive. Also, the result in assay [7], in assay [8], in [9], in [10], in [11] and in [13] was inactive. For the same compound, the compound was classed as inactive in [14], in assay [15], in assay [16], in [17], in assay [18] and in assay [19]. Further, the AC50 in assay [12] is 1.19 µM (active).

Turning to `CC(=O)/C=C/c1ccccc1`, the result in [1], in assay [3], in assay [4], in [5], in assay [6] and in [7] was inactive. Besides, the compound was classed as inactive in assay [9], in assay [14], in assay [15], in [16], in assay [17] and in assay [18]. The result in assay [19] was inactive. For the same compound, the concentration at half-maximal activity (AC50) in assay [2] was 78.1 µM (active); in assay [8], 100 µM (active); in assay [10], 70.9 µM (active); in assay [11], 156 µM (active); in assay [12], 26.4 µM (active); in [13], 56.4 µM (active).

As for `C[C@]12CC[C@H]3[C@@H](CC[C@@]45O[C@@H]4C(O)=C(C#N)C[C@]35C)[C@@H]1CC[C@@H]2O`, the outcome in assay [1], in [2], in assay [3], in assay [4], in assay [5] and in assay [6] was inactive. The result in assay [7], in assay [9], in assay [10], in assay [11], in assay [13] and in [14] was inactive. The call in assay [15], in assay [16] and in [18] was inactive. Moreover, the concentration at half-maximal activity (AC50) in assay [8] is 100 µM (active); in assay [12] it was 27.2 µM (active); in [17] it was 75 µM (active); in assay [19] it was 60 µM (active).

Regarding `O=C1C(Cl)=C(Cl)C(=O)C(Cl)=C1Cl`, the result in [1], in [3], in assay [4], in assay [6], in assay [7] and in assay [8] was inactive. Besides, the outcome in assay [9], in [10], in assay [12], in [13], in [14] and in assay [15] was inactive. Besides, the outcome in assay [16], in [17], in assay [18] and in [19] was inactive. In addition, the results for the AC50 in assay [2], in assay [5] and in assay [11] were 66.9 µM (active), 58.4 µM (active) and 89.5 µM (active), respectively.
